# Inconclusive results are not listed. Calls of active or inactive are those of the source. The calls were made as follows: active = hit-call score of the fitted dose curve at least 0.9, where 1 is the maximum; inconclusive = response in the unintended direction; inactive = score below 0.9.
# Target: human Adenosine A1 Receptor (AdoRA1), ADORA1 (gene 134) (UniProt P30542)
# Test: NVS_GPCR_hAdoRA1: NovaScreen (NVS) G Protein-Coupled Receptor Assay for human Adenosine A1 Receptor (AdoRA1) (AID 2283254)
# Summary of the method: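 Membranes from human cortical tissue were incubated with radioligand and test chemical for 1 hour, then filtered and counted. Activity was taken as signal loss relative to DMSO, screened at 25 uM in duplicate before concentration-response follow-up.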
# Chain of human Adenosine A1 Receptor (AdoRA1), ADORA1 (gene 134) (P30542 whole entry, looked up): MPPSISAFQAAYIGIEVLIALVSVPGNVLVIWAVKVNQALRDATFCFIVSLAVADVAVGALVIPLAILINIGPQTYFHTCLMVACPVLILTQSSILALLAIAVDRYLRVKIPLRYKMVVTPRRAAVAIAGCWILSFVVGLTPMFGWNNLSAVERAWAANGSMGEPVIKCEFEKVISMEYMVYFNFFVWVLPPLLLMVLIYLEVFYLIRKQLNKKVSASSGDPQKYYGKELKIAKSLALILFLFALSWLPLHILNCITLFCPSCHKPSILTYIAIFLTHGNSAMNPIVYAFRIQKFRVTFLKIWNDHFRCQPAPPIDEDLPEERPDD
Compound,AC50,outcome
CN(C)c1ccc(C(=C2C=CC(=[N+](C)C)C=C2)c2ccc(N(C)C)cc2)cc1,10.5 µM (active),–
COc1cccc([C@H](O)C2CCN(CCc3ccc(F)cc3)CC2)c1OC,–,inactive
O=C(O)Cc1cc(I)c(Oc2ccc(O)c(I)c2)c(I)c1,–,inactive
O=C1c2ccccc2C(=O)N1CCc1noc(-c2ccc(CN3CCCCCC3)s2)n1,–,inactive
CCOC(=O)O[C@H](C)OC(=O)c1ccc2c(c1)cc(C(=O)NC1CCN(C(C)C)CC1)n2Cc1cc(-c2ccc(Cl)s2)on1,15.9 µM (active),–
O=c1c(-c2ccc(O)cc2)coc2cc(O)cc(O)c12,–,inactive
CN(C)C(=O)C1(N2CCCCC2)CCN(CC[C@@]2(c3ccc(Cl)c(Cl)c3)CN(C(=O)c3ccccc3)CCO2)CC1,–,inactive
NCc1cccc(C2CCN(C(=O)c3ccc(C#Cc4ccccc4F)o3)CC2)c1,15.8 µM (active),–
COc1cc(C(=O)NC2CCN(C)CC2)ccc1Nc1ncc2c(n1)N(C1CCCC1)CC(F)(F)C(=O)N2C,4.71 µM (active),–
CCN(CC)C(=O)c1cc(S(=O)(=O)Cc2ccccc2)c(N2CCC(c3ccccc3)CC2)cc1N(CC)CCN(C)C,6.22 µM (active),–
CCCCCCCCCC(=O)O,–,inactive
Cc1oc2c(NC(=O)c3c(Cl)cccc3Cl)cccc2c1C(C)(C)O,–,inactive
CN(C[C@@H](CC[N+]12CCC(C3CCCCC3)(CC1)CC2)c1ccc(Cl)c(Cl)c1)C(=O)c1cc(C(F)(F)F)cc(C(F)(F)F)c1,16.7 µM (active),–

# Target: human Serotonin, 5-Hydroxytryptamine Receptor 7 (5HT7), HTR7 (gene 3363) (UniProt P34969)
# Test: NVS_GPCR_h5HT7: NovaScreen (NVS) G Protein-Coupled Receptor Assay for human Serotonin, 5-Hydroxytryptamine Receptor 7 (5HT7) (AID 2283255);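 also: hits reduce specific radioligand binding relative to DMSO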
# Summary of the method: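 Filter-bound radioactivity counted after 1 h, with loss of specific radioligand binding fitted against DMSO. Membrane protein came from CHO cells expressing human 5HT7. Chemicals were tested first at 25 uM in duplicate, then in concentration series if active.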
# Chain of human Serotonin, 5-Hydroxytryptamine Receptor 7 (5HT7), HTR7 (gene 3363) (P34969 whole entry, looked up): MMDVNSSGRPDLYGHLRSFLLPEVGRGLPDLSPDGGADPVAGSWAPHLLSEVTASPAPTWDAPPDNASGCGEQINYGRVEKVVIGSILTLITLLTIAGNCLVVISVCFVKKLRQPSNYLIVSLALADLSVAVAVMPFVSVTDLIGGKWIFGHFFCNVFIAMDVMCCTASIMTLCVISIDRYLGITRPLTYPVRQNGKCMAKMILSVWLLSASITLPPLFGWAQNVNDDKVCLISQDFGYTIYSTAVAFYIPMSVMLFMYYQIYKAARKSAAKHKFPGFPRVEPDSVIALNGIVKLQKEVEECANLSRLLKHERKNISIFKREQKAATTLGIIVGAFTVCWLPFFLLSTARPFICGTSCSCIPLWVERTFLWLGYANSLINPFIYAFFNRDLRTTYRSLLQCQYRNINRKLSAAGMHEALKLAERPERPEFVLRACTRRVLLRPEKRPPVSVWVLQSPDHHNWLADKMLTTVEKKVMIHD
Compound,AC50,outcome
CN(C)c1ccc(C(=C2C=CC(=[N+](C)C)C=C2)c2ccc(N(C)C)cc2)cc1,4.11 µM (active),–
CCCCCCCCCCCC[N+](C)(C)C,17.3 µM (active),–
CCN(Cc1cccnc1)C(=O)c1cccc(Cl)c1[C@]1(C)C(=O)N(Cc2ccc(OC)cc2OC)c2ccc(Cl)cc21,6.41 µM (active),–
COc1cccc([C@H](O)C2CCN(CCc3ccc(F)cc3)CC2)c1OC,0.395 µM (active),–
O=C1c2ccccc2C(=O)N1CCc1noc(-c2ccc(CN3CCCCCC3)s2)n1,8.12 µM (active),–
COc1ccc2cc(S(=O)(=O)N[C@H](CC(=O)N[C@H](Cc3ccc(CN4[C@H](C)CCC[C@@H]4C)cc3)C(=O)N(C)C(C)C)c3ccc4c(c3)OCO4)ccc2c1,–,inactive
CCOC(=O)O[C@H](C)OC(=O)c1ccc2c(c1)cc(C(=O)NC1CCN(C(C)C)CC1)n2Cc1cc(-c2ccc(Cl)s2)on1,2.12 µM (active),–
CN(C)C(=O)C1(N2CCCCC2)CCN(CC[C@@]2(c3ccc(Cl)c(Cl)c3)CN(C(=O)c3ccccc3)CCO2)CC1,3.39 µM (active),–
NCc1cccc(C2CCN(C(=O)c3ccc(C#Cc4ccccc4F)o3)CC2)c1,6.87 µM (active),–
COc1cc(C(=O)NC2CCN(C)CC2)ccc1Nc1ncc2c(n1)N(C1CCCC1)CC(F)(F)C(=O)N2C,3.25 µM (active),–
CCN(CC)C(=O)c1cc(S(=O)(=O)Cc2ccccc2)c(N2CCC(c3ccccc3)CC2)cc1N(CC)CCN(C)C,8.87 µM (active),–
CCCCCCCCCC(=O)O,–,inactive
CN(C[C@@H](CC[N+]12CCC(C3CCCCC3)(CC1)CC2)c1ccc(Cl)c(Cl)c1)C(=O)c1cc(C(F)(F)F)cc(C(F)(F)F)c1,1.53 µM (active),–

# Target: human Adenosine A2a Receptor (AdoRA2a), ADORA2A (gene 135) (UniProt P29274)
# Test: NVS_GPCR_hAdoRA2a: NovaScreen (NVS) G Protein-Coupled Receptor Assay for human Adenosine A2a Receptor (AdoRA2a) (AID 2283256)
# Summary of the method: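 HEK293-derived receptor preparation, radioligand displacement, 1.5 h, filtration + scintillation read. Loss of bound signal scored vs DMSO. Single-point 25 uM in duplicate first, then concentration-response for actives.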
# Chain of human Adenosine A2a Receptor (AdoRA2a), ADORA2A (gene 135) (P29274 whole entry, looked up): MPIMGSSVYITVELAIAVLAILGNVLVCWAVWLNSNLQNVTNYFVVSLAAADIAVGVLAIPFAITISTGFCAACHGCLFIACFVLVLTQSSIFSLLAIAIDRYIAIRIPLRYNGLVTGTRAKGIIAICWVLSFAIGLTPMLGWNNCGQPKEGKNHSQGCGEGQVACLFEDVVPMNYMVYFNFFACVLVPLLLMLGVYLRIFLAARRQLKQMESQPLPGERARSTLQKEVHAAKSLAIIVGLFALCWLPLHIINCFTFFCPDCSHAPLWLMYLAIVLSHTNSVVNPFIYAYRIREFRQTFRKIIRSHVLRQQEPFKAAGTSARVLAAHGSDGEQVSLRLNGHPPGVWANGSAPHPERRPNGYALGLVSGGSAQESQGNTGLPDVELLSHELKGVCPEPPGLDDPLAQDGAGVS
Compound,outcome,AC50
CC(C)(O)c1ccc(CNC(=O)c2cccnc2Oc2ccc3nonc3c2)cc1,inactive,–
CCOC(=O)O[C@H](C)OC(=O)c1ccc2c(c1)cc(C(=O)NC1CCN(C(C)C)CC1)n2Cc1cc(-c2ccc(Cl)s2)on1,–,10.2 µM (active)
O=c1c(-c2ccc(O)cc2)coc2cc(O)cc(O)c12,–,6.03 µM (active)
COc1cc(C(=O)NC2CCN(C)CC2)ccc1Nc1ncc2c(n1)N(C1CCCC1)CC(F)(F)C(=O)N2C,–,13.8 µM (active)
CCCCCCCCCC(=O)O,inactive,–

# Target: human Adrenergic, Beta 1 Receptor (Adrb1), ADRB1 (gene 153) (UniProt P08588)
# Test: NVS_GPCR_hAdrb1: NovaScreen (NVS) G Protein-Coupled Receptor Assay for human Adrenergic, Beta 1 Receptor (Adrb1) (AID 2283258)
# Summary of the method: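 Membranes/protein extracted from human neuroepithelioma cells, radioligand competition binding read by filtration and scintillation 2 h post-dose. Single 25 uM duplicate screen, then concentration-response follow-up; DMSO as negative control.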
# Chain of human Adrenergic, Beta 1 Receptor (Adrb1), ADRB1 (gene 153) (P08588 whole entry, looked up): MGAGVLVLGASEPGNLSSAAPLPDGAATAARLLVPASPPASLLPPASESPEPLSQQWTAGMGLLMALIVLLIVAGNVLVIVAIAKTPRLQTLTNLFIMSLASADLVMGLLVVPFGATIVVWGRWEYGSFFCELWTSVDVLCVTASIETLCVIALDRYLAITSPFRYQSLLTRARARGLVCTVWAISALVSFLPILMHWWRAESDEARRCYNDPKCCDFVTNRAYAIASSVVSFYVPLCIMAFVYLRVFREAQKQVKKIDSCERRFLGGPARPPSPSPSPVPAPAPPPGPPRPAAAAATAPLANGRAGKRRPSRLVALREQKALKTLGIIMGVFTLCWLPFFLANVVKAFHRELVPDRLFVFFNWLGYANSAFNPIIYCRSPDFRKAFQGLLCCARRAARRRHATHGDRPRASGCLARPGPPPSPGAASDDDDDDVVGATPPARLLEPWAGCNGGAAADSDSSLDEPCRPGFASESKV
row,Compound,AC50
1,CCOC(=O)O[C@H](C)OC(=O)c1ccc2c(c1)cc(C(=O)NC1CCN(C(C)C)CC1)n2Cc1cc(-c2ccc(Cl)s2)on1,6.33 µM (active)
2,CN(C)C(=O)C1(N2CCCCC2)CCN(CC[C@@]2(c3ccc(Cl)c(Cl)c3)CN(C(=O)c3ccccc3)CCO2)CC1,20.7 µM (active)
3,NCc1cccc(C2CCN(C(=O)c3ccc(C#Cc4ccccc4F)o3)CC2)c1,20.6 µM (active)

# Target: Beta-2 adrenergic receptor (Homo sapiens) (UniProt P07550)
# Test: NVS_GPCR_hAdrb2: NovaScreen (NVS) G Protein-Coupled Receptor Assay for human Adrenergic, Beta 2 Receptor (Adrb2) (AID 2283261)
# Summary of the method: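 Compounds screened in duplicate at 25 uM, then actives in concentration series. Human beta-2 receptor from CHO material, cell-free; radioligand displacement after 1 h measured by filtration and scintillation against DMSO baseline.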
# Chain of Beta-2 adrenergic receptor (Homo sapiens) (P07550 whole entry, looked up): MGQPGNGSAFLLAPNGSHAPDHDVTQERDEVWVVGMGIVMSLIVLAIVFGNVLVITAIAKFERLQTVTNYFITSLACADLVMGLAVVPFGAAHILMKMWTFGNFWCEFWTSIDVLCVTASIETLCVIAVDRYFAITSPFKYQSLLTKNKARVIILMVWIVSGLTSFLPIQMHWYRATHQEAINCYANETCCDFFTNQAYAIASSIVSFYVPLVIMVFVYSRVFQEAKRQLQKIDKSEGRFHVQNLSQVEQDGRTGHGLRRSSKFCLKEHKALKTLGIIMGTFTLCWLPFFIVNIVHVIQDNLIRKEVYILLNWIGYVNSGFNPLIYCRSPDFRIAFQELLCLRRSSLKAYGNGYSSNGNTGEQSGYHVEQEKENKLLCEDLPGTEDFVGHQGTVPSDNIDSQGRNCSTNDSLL
row,Compound,AC50
1,CN(C)c1ccc(C(=C2C=CC(=[N+](C)C)C=C2)c2ccc(N(C)C)cc2)cc1,14.4 µM (active)
2,CCOC(=O)O[C@H](C)OC(=O)c1ccc2c(c1)cc(C(=O)NC1CCN(C(C)C)CC1)n2Cc1cc(-c2ccc(Cl)s2)on1,12.9 µM (active)
3,CN(C)C(=O)C1(N2CCCCC2)CCN(CC[C@@]2(c3ccc(Cl)c(Cl)c3)CN(C(=O)c3ccccc3)CCO2)CC1,25.9 µM (active)
4,NCc1cccc(C2CCN(C(=O)c3ccc(C#Cc4ccccc4F)o3)CC2)c1,12.6 µM (active)
5,CCN(CC)C(=O)c1cc(S(=O)(=O)Cc2ccccc2)c(N2CCC(c3ccccc3)CC2)cc1N(CC)CCN(C)C,16.5 µM (active)

# — PubChem BioAssay (EPA / NIEHS)
